Laboratory results published in PubChem BioAssay AID1962 (The Scripps Research Institute Molecular Screening Center, 2009).
Screen size: about 300,000 compounds; about 2,500 (0.83%) were called active.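 Rule for the calls: active = inhibition above the mean of all tested compounds plus 3 SD, set per screening campaign (cut at about 24% in these data); inactive = the rest.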 What follows is part of a selection rich in actives, with near analogues and random picks from the rest.

Tested on: tRNA 2'-phosphotransferase TPT1 (Candida albicans SC5314)
Assay: Candida albicans TPT1 enzyme inhibitors, primary screen, biochemical, fluorescence polarization (AID 1962);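 note: plate controls were DMSO alone for no effect and ferristatin control at 100 nM for full effect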
Conditions: recombinant caTPT1, FP RNA substrate dephosphorylation; at 5 µM; hits give high values

Row | Structure (SMILES) | inhibition
1 | O=C(CN1CCCC1=O)NCCc1ccccc1 | -1.43% (inactive)
2 | CCOc1ccc(-c2cc(C)[n+](CCN(CC)CC)c(-c3ccc(OCC)cc3)c2)cc1 | -0.45% (inactive)
3 | CCC(=NCc1ccco1)c1c(O)n(Cc2ccccc2)c(=O)[nH]c1=O | 3.72% (inactive)
4 | O=C(CCCn1c(=O)[nH]c2cc(Cl)ccc2c1=O)N1CCC2(CC1)OCCO2 | 5.94% (inactive)
5 | CC(C)(C)c1ccc(CN2C(=O)CN=C(c3ccccc3)c3ccccc32)cc1 | 2.92% (inactive)
6 | COc1ccccc1N=Nc1c(O)[nH]c(=S)[nH]c1=O | 49.2% (active)
7 | CC1CCCCN1Cc1cccnc1 (centres undefined) | -4.61% (inactive)
8 | CCC1(C)CC(CCNCc2ccc(N(C)C)cc2)(c2ccc(F)cc2)CCO1 (centres undefined) | 1.22% (inactive)
9 | COc1cc2nc(N3CCN(C(=O)[C@@H]4CCCO4)CC3)nc(N)c2cc1OC | -1.38% (inactive)
10 | O=c1[nH]c(=O)n(-c2ccccc2)c(O)c1C=NC12CN3CN(CN(C3)C1)C2 | -4.46% (inactive)
11 | CC(C)n1c(=O)c(C=Nc2ccc(Br)cc2)c(O)n(Cc2ccco2)c1=O | 27.9% (active)
12 | COc1ccc(CN2C(=O)NC(=O)/C(=C\c3ccc(OC)c(OC)c3OC)C2=O)cc1 | 10.5% (inactive)
13 | CCOC(=O)C(O)(c1ccc(N=Cc2ccccc2O)c(C)c1)C(F)(F)F (centres undefined) | 9.39% (inactive)
14 | COc1ccc(C2N3CC(C)(C)CN23)cc1 (centres undefined) | 0.1% (inactive)
15 | CCCCC(=O)N/N=C/c1c(O)n(CC)c(=S)n(CC)c1=O | 156% (active)
16 | Fc1ccc(C2N3CCCN23)cc1 (centres undefined) | -5.01% (inactive)
17 | COc1ccc(N2C(=O)/C(=C/c3ccco3)C(=O)NC2=S)cc1 | 36.7% (active)
18 | COc1cccc(N2C(=O)NC(=O)/C(=C\c3cn(C)c4ccccc34)C2=O)c1 | -73.3% (inactive)
19 | O=C(C1CC(=O)N(C2CCCC2)C1)N1CCC2(CC1)OCCO2 (centres undefined) | -0.68% (inactive)
20 | CCOC(=O)c1c(C)c(C(=O)N2CCC3(CC2)OCCO3)c(C)n1CC | 1.34% (inactive)
21 | O=C1CC(=O)N(Cc2ccccc2)C(=O)N1CCCCCCN1C(=O)CC(=O)N(Cc2ccccc2)C1=O | 71.4% (active)
22 | Cc1ccc(-n2c(-c3ccc([N+](=O)[O-])cc3)nc3ccccc3c2=O)cc1 | -3% (inactive)
23 | O=C1NC(=O)N(Cc2ccco2)C(=O)/C1=C\c1cccn1CCOc1ccccc1 | 37.9% (active)
24 | O=C(COc1ccc2ccccc2c1)N1CCN(Cc2ccncc2)CC1 | -1.1% (inactive)
